Results published in PubChem BioAssay (NCATS).
Results filed as inconclusive are left out. Calls of active or inactive are those of the source. Calls come from the whole dose curve; as a rule, active = well fitted cell-killing curve with a large enough effect; inconclusive = small, poorly fitted or top-dose-only effect, or effect the other way; inactive = no such curve, though single readings can be large or run the other way.

experiment: Viability qHTS for spleen associated tyrosine kinase inhibitor (SYKi) naive MV4-11 cells (AID 1963823); conditions: MV4-11 AML viability, CellTiter-Glo luminescence, 72 h; series mostly up to 45 µM; viability (% of control): at the top concentration; note: nearly all actives have a fitted effect of over 40% in size
Outline: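 qHTS, SYK inhibitor-naive MV4-11; 500 cells/well; 72 hr compound exposure, 37 C; CellTiter-Glo added, 10 min RT; luminescence read.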
Potency is the fitted concentration of half-maximal effect.

SMILES | viability (% of control) | Potency
CN([C@H]1c2cc(OCCCC(F)(F)F)ccc2OC(C)(C)[C@@H]1O)S(C)(=O)=O | 69.6% (inactive) | 
CC(CC12CCCN1C(=O)C1CCCN1C2=O)OC(N)=O (stereo not given) | 77.8% (inactive) | 
CCOc1nc(NC(=O)Cc2cc(OC)ccc2OC)cc(N)c1C#N | 93.1% (inactive) | 
CC(=O)OC1C(O)/C(C)=C\C2C(OC(=O)c3ccccc3)C(C)CC2(OC(C)=O)C(OC(C)=O)C(C)/C=C/C(C)(C)C1OC(C)=O (stereo not given) | 53.3% [at 17.3 µM] (inactive) | 
CC[C@@H](C)[C@H]1C(=O)O[C@H](C(C)C)C(=O)N(C)[C@@H](C(C)C)C(=O)O[C@H](C(C)C)C(=O)N(C)[C@@H](C(C)C)C(=O)O[C@H](CC(C)C)C(=O)N1C |  | 1.53 µM (active)
COc1ccc(CCC(=O)c2c(O)cc(O[C@@H]3O[C@H](CO)[C@@H](O)[C@H](O)[C@H]3O[C@@H]3O[C@@H](C)[C@H](O)[C@@H](O)[C@H]3O)cc2O)cc1O | 73.7% (inactive) | 
C=C1C(=O)OC2/C=C(\C)CC/C=C(\C)CC(OC(C)=O)C12 (stereo not given) |  | 2.59 µM (active)
CC[C@H](C)[C@H](NC(=O)[C@H]([C@@H](C)CC)N(C)C(C)=O)C(=O)N[C@H](C(=O)N[C@@H](CC(C)C)C(=O)[C@@]1(C)CO1)[C@@H](C)O |  | 0.0058 µM (active)
Oc1cccc(Nc2ncnc3sc4c(c23)CCCC4)c1 |  | 4.11 µM (active)
C=C1C(=O)O[C@@H]2[C@H]3C(C)=CC(=O)C3=C(C)[C@@H](OC(=O)/C(C)=C\C)[C@H](O)[C@@H]12 |  | 3.21 µM (active)
COc1ccc(C2(O)c3ccccc3NC(=O)C2O)cc1 (stereo not given) | 57.4% (inactive) | 
COC(=O)Cc1cc2c(c([N+](=O)[O-])c1)N(C(=O)CC[C@H](N)C(=O)O)CC2 | 85.7% (inactive) | 
CCC(CC)n1ccc2c(C(=O)NCc3c(C)cc(C)[nH]c3=O)cc(C#N)cc21 | 88.2% (inactive) | 
C=C1C(=O)O[C@@H]2CC(C)=C([C@@H](C)CCCOC(C)=O)[C@@H](O)[C@H]12 | 71.7% (inactive) | 
CC(=O)OC(CSC1CCC(=O)OC(C)CCC(=O)C1)C(=O)O (stereo not given) | 72% (inactive) | 
C[C@@H]1O[C@@H](O[C@H]2[C@H](OC(=O)[C@]34CCC(C)(C)C[C@H]3C3=CCC5[C@@]6(C)C[C@@H](O)[C@@H](O[C@@H]7O[C@H](CO)[C@@H](O)[C@H](O)[C@H]7O)[C@@](C)(CO)C6[C@H](O)C[C@@]5(C)[C@]3(C)CC4)OC[C@H](O)[C@@H]2O)[C@H](O)[C@H](O[C@@H]2OC[C@](O)(CO)[C@H]2O)[C@H]1O[C@@H]1OC[C@@H](O)[C@H](O[C@H]2O[C@H](C)[C@@H](O)[C@H](O)[C@@H]2O)[C@H]1O (stereo not given in full) | 80.1% [at 9.25 µM] (inactive) | 
CN1CCC(c2c[nH]c3ccc(NC(=O)c4ccc(F)cc4)cc23)CC1 | 63% (inactive) | 
CC(C)(O)c1ccn2c(-c3ccc(F)c(-c4ccc(F)cc4C#N)c3)cnc2c1F |  | 9.2 µM (active)
Nc1ccc(-n2nc(C(F)(F)F)cc2C(F)(F)F)cc1 | 86.8% (inactive) | 
C#CC(=O)N(c1ccc(OC)cc1OC)C(C(=O)NCC(=O)OCC)c1cccs1 (stereo not given) |  | 0.116 µM (active)

SMILES | viability (% of control) | Potency
CC(C)S(=O)(=O)c1ccc2nccc(Nc3ccc4scnc4c3)c2c1 |  | 8.2 µM (active)
C[C@@H]1CC[C@]2(C(=O)O)CC[C@]3(C)C(=CCC4[C@@]5(C)C[C@@H](O)[C@H](O)[C@@](C)(CO)C5CC[C@]43C)C2[C@]1(C)O (stereo not given in full) | 76.2% [at 17.3 µM] (inactive) | 
Cc1cc(C)c(-c2csc(NC(=O)c3ccccc3)n2)c(C)c1 |  | 6.51 µM (active)
C[C@@H]1O[C@@H](OC[C@H]2O[C@@H](OCC3CCC4CC3C4(C)C)[C@H](O)[C@@H](O)[C@@H]2O)[C@H](O)[C@H](O)[C@H]1O (stereo not given in full) | 67.2% [at 17.3 µM] (inactive) | 
C/C=C/C=C/C(O)=C1/C(=O)[C@]2(C)C(=O)[C@@](C)(O)[C@H]1[C@H]([C@@]1(C)OC(=O)C(C)=C1O)[C@H]2C(=O)CC/C=C/C | 74.5% [at 17.3 µM] (inactive) | 
CCC(C)/C=C(C)/C=C/C1=CC2=C(Cl)C(=O)C(C)(OC(C)=O)C(=O)C2=CN1C(CC(=O)O)C(=O)O (stereo not given) | 65.8% [at 17.3 µM] (inactive) | 
CN(CC(=O)N(Cc1ccc(C2CCCCC2)cc1)c1ccc(C(=O)O)cc1)S(=O)(=O)c1c(F)c(F)c(F)c(F)c1F |  | 1.84 µM (active)
CC(=O)O[C@@H]1[C@H]2[C@@H](OC(=O)c3ccccc3)[C@@H](C)C[C@]2(O)[C@H](OC(C)=O)[C@@]2(C)[C@@H]3CC(C)(C)C(=O)[C@]3(OC(C)=O)C[C@@]12C | 57.8% [at 17.3 µM] (inactive) | 
N[C@@]1(C(=O)O)CC[C@H]2[C@H](C(=O)O)[C@H]21 | 99.8% (inactive) | 
COc1cc(CC(COC2OC(CO)C(O)C(O)C2O)c2cc(/C=C/CO)cc(OC)c2O)ccc1O (stereo not given) | 80.3% [at 17.3 µM] (inactive) | 
CNC(=O)c1cc(Oc2ccc(NC(=O)c3cccc(C(F)(F)F)c3)cc2)ccn1 |  | 11.6 µM (active)
COc1cc(/C=C/CO)ccc1O[C@@H]1O[C@H](CO)[C@@H](O)[C@H](O)[C@H]1O | 75.9% (inactive) | 
CC1CCC2(OC1)OC1CC3C4CCC5C[C@@H](O[C@@H]6O[C@H](CO[C@@H]7OC[C@@H](O)[C@H](O)[C@H]7O)[C@H](O)[C@H](O)[C@H]6O)CC[C@]5(C)C4CC[C@]3(C)C1C2C (stereo not given in full) | 56.6% [at 17.3 µM] (inactive) | 
C=C1C[C@]23C[C@H]1CC[C@H]2[C@]1(C)CCC[C@@](C)(C(=O)O)[C@H]1[C@@H]3C(=O)O | 67.2% (inactive) | 
O=C(O)/C=C/c1ccc(O[C@@H]2O[C@H](CO)[C@@H](O)[C@H](O)[C@H]2O)cc1 | 99.6% (inactive) | 
O=C(O)c1cc(-c2c(-c3ccccc3)nn3ccccc23)n[nH]c1=O | 73.1% (inactive) | 
O=C(O)C[C@@H](NC(=O)c1cc(-c2ccc(-c3ccncc3)cc2)cs1)c1ccccc1 | 59.7% (inactive) | 
CC1(C(=O)O)CCCC2(C)C3CCC4CC3(CCC12)CC4=O (stereo not given) |  | 13 µM (active)
CC1=C2C(=O)C=C(CO)C2[C@H]2OC(=O)[C@H](C)[C@@H]2[C@@H](OC(=O)Cc2ccc(O)cc2)C1 (stereo not given in full) | 74.2% [at 17.3 µM] (inactive) | 
CC(=O)O[C@@H]1C[C@@H](OC(C)=O)C(C)(C)/C=C/[C@H](C)[C@H](OC(C)=O)[C@@]2(O)C[C@H](C)[C@H](OC(=O)c3ccccc3)[C@@H]2/C=C/1C |  | 0.968 µM (active)
